We go through 20 molecules from publication PMC4552634, “A New Set of Chemical Starting Points with Plasmodium falciparum Transmission-Blocking Potential for Antimalarial Drug Discovery” (PLoS ONE, 2015).

Out of some 13,000 compounds screened, about 3,200 (25%) showed an effect of 50% or more. This is one part of the list.

The assay relates to P. falciparum stage V gametocytes. Details: BacTiter-Glo ATP luminescence viability of purified stage V gametocytes in 384-well plates, per cent inhibition versus DMSO. The following applies: 48 h, 5 µM; inhibitor.
On to `Cc1c(Cc2ccccc2)c(=O)oc2c(C)c3c(cc12)CN(CC(C)c1ccccc1)CO3` (centres unmarked) [TCMDC-125127], for which the “% Inhibition” value is given as 34.31%.
For the molecule `CCN(CCCN1CCCCC1)c1cc(C)nc(Nc2ccc(Cl)cc2C)n1` [TCMDC-132447], the “% Inhibition” value was 51.94%.
Consider `COCCNCc1ccc(-c2ccc3c(Nc4ccc(F)cc4Cl)ccnc3c2)o1` [TCMDC-138448], for which the “% Inhibition” value is on record as 12.72%.
For `Cc1cc(NC(=O)NCCN2CCC(NS(=O)(=O)c3ccccc3F)CC2)c2ccccc2n1` [TCMDC-136137] the value was 1.757%; for `COc1ccc(C(C(=O)NC2CCN(C[C@H](O)c3ccnc4ccc(OC)cc34)CC2)N2CCc3ccccc3C2)cc1` (some centres unmarked) [TCMDC-140986], 7.291%; for `CC1(C)N=C(N)N=C(N)N1OCCCOc1cc(Cl)c(Cl)cc1Cl` [TCMDC-137301], -2.55%.
With `CC(=O)c1c[nH]c(C(=O)Nc2ccc(-c3cn4ccccc4n3)cc2)c1` [TCMDC-124599], the “% Inhibition” value stood at 36.18%.
In the case of `Cc1cc(Nc2ccc3ccccc3c2)n2ncnc2n1` [TCMDC-125840], the “% Inhibition” value is 18.77%.
As to `CC(C)CC(NC(=O)c1cccc(OCCN2CCOCC2)c1)C(=O)NC(/C=N/NC(=O)c1ccccc1)CCc1ccccc1` (centres unmarked) [TCMDC-135464], the “% Inhibition” value was 15.6%.
As to `CN1CCN(CCc2ccc3nc(-c4csc(Cc5cc(Cl)ccc5OCc5ccccc5)n4)[nH]c3c2)CC1` [TCMDC-132171], the “% Inhibition” value amounted to 95.37%.
For `Fc1cccc(Cl)c1-c1nc(NCCC(c2ccccc2)c2ccccc2)no1` [TCMDC-134175] the value was -12.09%.
Take `COC(=O)c1cccc(CNCc2ccc(-c3ccc(-c4nc5cccc(C)c5[nH]4)s3)cc2)c1.O=C(O)C(F)(F)F` [TCMDC-132950]: the “% Inhibition” value is recorded as 57.35%.
For the molecule `CCCCCN1CCC(NS(=O)(=O)c2ccc(C(=O)Nc3cccc(C(F)(F)F)c3)cc2)C1` (centres unmarked) [TCMDC-132771], the “% Inhibition” value was 83.46%.
With `Cc1ccc2nc(-c3cc(-c4cccc(CCN5CCOCC5)c4)cnc3N)[nH]c2c1` [TCMDC-133136], the “% Inhibition” value is listed as -33.78%.
For `O=S(=O)(c1ccc(OCc2ccc(Cl)cc2)cc1)c1cc2c(cc1OCc1ccccc1)CCN(CC1CC1)CC2` [TCMDC-134410] the value was 0.8378%.
As for `CC(=NNC(=S)NC(c1ccccc1)c1ccccc1)c1ccccn1` [TCMDC-137894], the “% Inhibition” value is -31.88%.
As for `Cc1ccc(-c2cc(C(=O)Nc3ccc(S(=O)(=O)N4CCOCC4)cc3)[nH]n2)c(O)c1C` [TCMDC-124306], the “% Inhibition” value came to 74.46%.
As to `N=C(N)c1ccc2[nH]c(-c3cc4cc(C(=N)N)ccc4o3)cc2c1` [TCMDC-137436], the “% Inhibition” value is -17.43%.
For `O=C(NC1CCC(CCN2Cc3cccc(C(F)(F)F)c3C2)CC1)c1cccc(-c2cccnc2)c1` (centres unmarked) [TCMDC-139602] the value was -51.73%; for `Cc1ccccc1-c1cc(=O)c2cc(NC(=O)c3cccs3)ccc2o1` [TCMDC-124947], 11.18%.
